Integrin act MD = activators of alpha7 integrin expression for muscular dystrophy; alpha7betagal myoblasts, beta-gal FDG fluorescence, 48 h; Potency, µM (series often up to 38.3 µM), usual class: activators; 350,000 tested, 0.064% active; AID 624291; also: nearly all actives have a fitted effect of over 60% in size
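Alpha7betagal+/- myoblasts (passage 13) were plated 16-24 hr, then exposed to compounds (1:260 dilution of DMSO stock) for 48 hours at 37C. After MPER lysis, β-galactosidase reporter activity was read as FDG fluorescence (ex 480/em 540) after 30 minutes.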
DRD3 agonist = agonists of human D3 dopamine receptor. P35462. D3R DiscoveRx beta-arrestin cells, luminescence, 90 min. max activation, %. 410,000 tested, 0.58% active. AID 652048; in the data active = max activation above about 30%
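Agonist-mode cell screen: cells plated at 1500/well and incubated overnight at 37 °C, then exposed to library compounds for 90 min at 37 °C. Detection reagent was added for 30–60 min at room temperature, and luminescence was read.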
D3 antag = blocks the human D3 dopamine receptor; P35462; D3R cells, DiscoveRx beta-arrestin luminescence, antagonist mode; hits give low values; max response, negative = inhibition, %; 360,000 tested, 2.5% active; AID 652054; in the data active = max response below about -50%; inconclusive = no clear call, values can overlap the other calls
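Cells plated overnight at 1500 cells/well, then exposed to library compounds with dopamine controls for 90 minutes at 37 degrees C. DiscoveRx reagent added for 30–60 minutes at room temperature; luminescence read, quantitative HTS format.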
mIDH1 inhibitor = inhibitors of human mutant IDH1 R132H; O75874; IDH1-R132H enzyme, NADPH consumption, diaphorase/resazurin fluorescence; Potency, µM (top dose mostly 76.6 µM), usual class: inhibitors; 390,000 tested, 0.093% active; AID 602179; also: nearly all actives have a fitted effect of over 65% in size
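IDH1-R132H (0.5 ug/mL dispensed) in pH 7.5 Tris buffer was preincubated 30 min with compound, then given a substrate mix of 0.016 mM NADPH and 2 mM alpha-KG for 80 min at room temperature; remaining NADPH was read by diaphorase/resazurin fluorescence.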
B2AR arrestin = beta2AR (human) beta-arrestin recruitment activity. Potency, µM (top dose mostly 46.1 µM), actives largely listed as activators. beta-arrestin recruitment to beta2AR, cell-based reporter. P07550. 330,000 tested, 0.02% active; also: nearly all actives have a fitted effect of over 65% in size
Target sequence (P07550 whole entry, looked up): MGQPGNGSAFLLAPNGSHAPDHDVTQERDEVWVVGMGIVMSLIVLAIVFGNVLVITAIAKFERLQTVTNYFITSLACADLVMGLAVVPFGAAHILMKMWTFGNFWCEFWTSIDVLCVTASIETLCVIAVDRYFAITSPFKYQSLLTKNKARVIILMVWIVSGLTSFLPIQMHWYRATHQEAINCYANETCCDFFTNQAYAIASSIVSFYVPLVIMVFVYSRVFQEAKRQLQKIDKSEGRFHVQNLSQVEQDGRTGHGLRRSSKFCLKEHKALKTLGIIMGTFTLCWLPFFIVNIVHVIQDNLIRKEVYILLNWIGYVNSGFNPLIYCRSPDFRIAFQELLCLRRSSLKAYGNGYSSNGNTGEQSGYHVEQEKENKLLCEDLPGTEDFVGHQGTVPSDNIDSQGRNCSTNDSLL
Each line names hits and unclear results; the compound was inactive in the other large screens. A selection: hits, their analogues and other compounds. The true share with any hit is near 2.9%. Unless noted, calls follow the shape of the dose curve; as a rule, active = well fitted curve in the direction sought with a large enough effect; inconclusive = small, poorly fitted or top-dose-only effect, or another doubt; inactive = no such curve, though single readings can be large; an effect the other way counts as inactive or inconclusive.

O=c1[nH]c(=S)n(C2CC2)c(O)c1C=NCCN1CCOCC1	none
Cc1ccsc1C(=O)C1CCCN(Cc2ccccc2O)C1 (stereo not drawn)	D3 antag -53
CN1Cc2cnnn2-c2ccccc2C1C#N (stereo not drawn)	none (no result: B2AR arrestin)
OC[C@@H](O)[C@H]1O[C@@H]2O[C@H](C(Cl)(Cl)Cl)O[C@@H]2[C@H]1O	none (no result: Integrin act MD, D3 antag, mIDH1 inhibitor, B2AR arrestin)
O=c1oc2cccnc2n1CCS(=O)(=O)c1ccc(F)cc1	none
N#CC1c2ccccc2-n2nncc2CN1Cc1cc(Cl)cc(Cl)c1 (stereo not drawn)	D3 antag -109 (no result: B2AR arrestin)
CN(C)C(=S)SSC(=S)N(C)C	D3 antag -74, B2AR arrestin inconclusive (no result: Integrin act MD)
NCC(O)c1cc(O)c(O)cc1F (stereo not drawn)	DRD3 agonist 176 (no result: Integrin act MD)
COCc1ccc(CN2CCCC(C(=O)c3sccc3C)C2)o1 (stereo not drawn)	D3 antag inconclusive
Cc1cccc(CN2CCCC(C(=O)c3ccc(C(F)(F)F)cc3)C2)n1 (stereo not drawn)	none
O=C1NCN(c2ccccc2)C12CCN(C(c1ccccc1OC(F)(F)F)c1nnnn1Cc1ccccc1)CC2 (stereo not drawn)	DRD3 agonist 30 (no result: Integrin act MD, mIDH1 inhibitor, B2AR arrestin)
O=C(c1ccc(C(F)(F)F)cc1)C1CCCN(C2CCSCC2)C1 (stereo not drawn)	D3 antag -57
Fc1ccc(C(OCCN2CCN(CCCc3ccccc3)CC2)c2ccc(F)cc2)cc1	none (no result: Integrin act MD, D3 antag, mIDH1 inhibitor, B2AR arrestin)
CC(C)=CCN1CC[C@@]2(C)c3cc(O)ccc3C[C@@H]1[C@@H]2C	none (no result: Integrin act MD, D3 antag, mIDH1 inhibitor, B2AR arrestin)
CN[C@H]1C[C@@H](N)[C@H](O)[C@@H](O[C@@H]2O[C@H](CO)[C@H](O)[C@@H]3OC4(O[C@H]23)O[C@H](C(N)CO)[C@H](O)[C@H](O)[C@H]4O)[C@@H]1O (stereo partly drawn)	none (no result: Integrin act MD, D3 antag, mIDH1 inhibitor, B2AR arrestin)
Cc1ccsc1C(=O)C1CCCN(Cc2cnc(N)nc2)C1 (stereo not drawn)	none
CN1[C@@H]2CC[C@H]1CC(OC1c3ccccc3CCc3ccccc31)C2 (stereo partly drawn)	D3 antag -91 (no result: Integrin act MD)
COc1ccc(NC(=O)CN(C)S(=O)(=O)c2ccc3[nH]c(=O)oc3c2)cc1	Integrin act MD inconclusive
CCCCCCCCCC(CC)c1ccc(S(=O)(=O)O)cc1 (stereo not drawn)	none (no result: Integrin act MD, D3 antag, mIDH1 inhibitor, B2AR arrestin)
O=c1[nH]c(=O)n(C2CCCCCC2)c(O)c1C=NCCCN1CCOCC1	D3 antag -61
COc1ccc(CN2Cc3cnnn3-c3ccccc3C2C#N)cc1 (stereo not drawn)	D3 antag -78 (no result: B2AR arrestin)
Fc1ccc(C(OCCN2CCCC2)c2ccc(F)cc2)cc1	Integrin act MD inconclusive, D3 antag -61
CCOc1ccccc1N1C(=O)NC(=O)/C(=C/c2ccc3c4c(cccc24)CC3)C1=O	D3 antag -52
O=C(CCCN1CCC(n2c(=O)[nH]c3ccccc32)CC1)c1ccc(F)cc1	D3 antag -103 (no result: Integrin act MD)
CC(=O)O[C@H]1C[C@H](O[C@H]2[C@@H](O)C[C@H](O[C@H]3[C@@H](O)C[C@H](OC4CC[C@@]5(C)C(CC[C@@H]6[C@@H]5CC[C@]5(C)[C@@H](C7=CC(=O)OC7)[C@@H](O)C[C@]65O)C4)O[C@@H]3C)O[C@@H]2C)O[C@H](C)[C@H]1O[C@@H]1O[C@H](CO)[C@@H](O)[C@H](O)[C@H]1O (stereo partly drawn)	none (no result: Integrin act MD, D3 antag, mIDH1 inhibitor, B2AR arrestin)
COc1ccc(O)c(CN2CCCC(C(=O)c3sccc3C)C2)c1 (stereo not drawn)	D3 antag inconclusive
C#CCN(C[C@@H]1[C@@H](OC(=O)Nc2c(C)noc2C)[C@@H](OC(=O)Nc2c(C)noc2C)Cn2c(=O)n(CCCCCC)c(=O)n21)S(=O)(=O)c1ccc(C)cc1	none (no result: B2AR arrestin)
O=C(N[C@H]1N=C(c2ccccc2F)c2cccc3c2N(CC3)C1=O)c1cc2ccccc2[nH]1	none (no result: Integrin act MD, D3 antag, mIDH1 inhibitor, B2AR arrestin)
OC[C@@H](O)[C@H]1O[C@@H]2O[C@@H](C(Cl)(Cl)Cl)O[C@@H]2[C@H]1O	none (no result: Integrin act MD, D3 antag, mIDH1 inhibitor, B2AR arrestin)
COC1=CC(=O)[C@]2(C=C1OC)OC[C@@H]1Oc3c(ccc4c3C=CC(C)(C)O4)C(=O)[C@@H]12	DRD3 agonist 70
C[C@@H]1[C@H](O)[C@@H](C)/C=C/C=C/CC/C=C/C=C/C=C/C=C/[C@H](O[C@H]2O[C@@H](C)[C@H](O)[C@@H](N)[C@H]2O)CC2O[C@](O)(C[C@@H](O)[C@H](O)CC[C@@H](O)C[C@@H](O)C[C@@H](O)CC(=O)O[C@H]1C)C[C@H](O)[C@H]2C(=O)O	none (no result: Integrin act MD, D3 antag, mIDH1 inhibitor, B2AR arrestin)
CCCCn1nnnc1C(c1cccs1)N1CCC2(CC1)C(=O)NCN2c1ccccc1 (stereo not drawn)	D3 antag -52 (no result: Integrin act MD, mIDH1 inhibitor, B2AR arrestin)
COc1ccc(C(c2nnnn2-c2c(C)cccc2C)N2CCC3(CC2)C(=O)NCN3c2ccccc2)cc1 (stereo not drawn)	D3 antag -54 (no result: Integrin act MD, mIDH1 inhibitor, B2AR arrestin)
Cc1cc(Cl)ccc1C(=O)C1CCCN(C2CCSCC2)C1 (stereo not drawn)	D3 antag -76
Cc1ccsc1C(=O)C1CCCN(Cc2cnn(C(C)C)c2)C1 (stereo not drawn)	D3 antag -73
CCCC(C)C1(CC)C(=O)N=C(S)NC1=O (stereo not drawn)	none (no result: Integrin act MD, D3 antag, mIDH1 inhibitor, B2AR arrestin)
CC1(C)CC(=O)C2=C(C1)NC(=O)C21C(C(=O)OC(C)(C)C)=C(N)Oc2ccc(Br)cc21 (stereo not drawn)	DRD3 agonist 31
CCCCn1nnnc1C(c1cccc2ccccc12)N1CCC2(CC1)C(=O)NCN2c1ccccc1 (stereo not drawn)	D3 antag inconclusive (no result: Integrin act MD, mIDH1 inhibitor, B2AR arrestin)
CNc1ccc(C(=O)CC(O)CCC(C)C2OC(=O)CC(O)CC(=O)CC(O)CC(O)CC(O)CC(O)CC3(O)CC(O)C(C(=O)OC)C(CC(O[C@@H]4O[C@H](C)[C@@H](O)[C@H](N)[C@@H]4O)/C=C/C=C/C=C/C=C/C=C/C=C/C=C/C2C)O3)cc1 (stereo partly drawn)	none (no result: Integrin act MD, D3 antag, mIDH1 inhibitor, B2AR arrestin)
c1ccc(CCCN2CCN(CCOC(c3ccccc3)c3ccccc3)CC2)cc1	D3 antag -76 (no result: Integrin act MD, B2AR arrestin)
CCc1ccc(CN2CCCC(C(=O)c3sccc3C)C2)o1 (stereo not drawn)	D3 antag -52
COC(=O)c1ccc(N2C(=O)CC(N3CCC(n4c(=O)[nH]c5ccccc54)CC3)C2=O)cc1 (stereo not drawn)	none
O=C1NCN(c2ccccc2)C12CCN(C(c1cccc3ccccc13)c1nnnn1Cc1ccccc1)CC2 (stereo not drawn)	none (no result: Integrin act MD, mIDH1 inhibitor, B2AR arrestin)
Cc1cccc(C)c1-n1nnnc1C(c1ccccc1)N1CCC2(CC1)C(=O)NCN2c1ccccc1 (stereo not drawn)	none (no result: Integrin act MD, mIDH1 inhibitor, B2AR arrestin)
Fc1ccc(C(OCCN2CCCC2)c2ccc(Br)cc2)cc1 (stereo not drawn)	D3 antag -73
COc1ccc(CN2Cc3cnnn3-c3ccccc3C2c2ccccc2)cc1 (stereo not drawn)	none (no result: B2AR arrestin)

Screens from PubChem.
